PubChem BioAssay (NCI)
About 79,000 compounds went through this panel and 15% of them were active in at least one assay; those are over-represented in the sample as a whole. Unmarked numbers belong to inactive results. Calls of active or inactive are those of the source. Cut-off read from the data, not from the text of the source: active = growth inhibition above about 70%; inactive = the rest.

Tests used:
[1] = NCI Yeast Anticancer Drug Screen. Data for the rad50 strain (AID 155);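 note: 0% = growth of vehicle-only cultures of the same strain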; details: S. cerevisiae rad50 strain growth inhibition, active compounds read high
Summary of the method: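 Yeast carrying a defined DNA repair defect were exposed to test compounds, and growth was compared with vehicle-treated controls to give percent inhibition.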

[2] = NCI Yeast Anticancer Drug Screen. Data for the mec2-1 strain (AID 157); details: S. cerevisiae mec2-1 strain, active compounds read high
Summary of the method: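 Vehicle-treated cultures served as reference for growth inhibition of compound-exposed mec2-1 yeast.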

[3] = NCI Yeast Anticancer Drug Screen. Data for the cln2 rad14 strain (AID 165);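 note: 0% = growth equal to vehicle treated cultures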; details: S. cerevisiae cln2 rad14 strain, active compounds read high
Summary of the method: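 Each compound was tested on cln2 rad14 yeast. Inhibition of growth was calculated against vehicle-exposed controls.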

[4] = NCI Yeast Anticancer Drug Screen. Data for the bub3 strain (AID 167); details: S. cerevisiae bub3 mutant strain, active compounds read high
Summary of the method: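 Compounds were applied to a genetically altered yeast strain carrying a cell-cycle control defect. Growth inhibition was scored against vehicle-treated controls.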

[5] = NCI Yeast Anticancer Drug Screen. Data for the mlh1 rad18 strain (AID 175); details: S. cerevisiae mlh1 rad18 strain growth inhibition, active compounds read high
Summary of the method: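 Vehicle-treated cultures served as the reference for growth inhibition in a yeast strain carrying DNA damage repair alterations exposed to each compound.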

[6] = NCI Yeast Anticancer Drug Screen. Data for the sgs1 mgt1 strain (AID 161);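 note: 0% = growth of cultures given vehicle only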; details: S. cerevisiae sgs1 mgt1 strain, active compounds read high
Summary of the method: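 Genetically altered yeast, compound exposure, growth inhibition relative to vehicle.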

[7] = at 5.0 µM (retest, dose inferred, filed as 0.5)
[8] = at 50.0 µM (retest, dose inferred, filed as 5.0)

Compound | growth inhibition [1, 7] | growth inhibition [1, 8] | growth inhibition ([1]; at 50.0 µM) | growth inhibition [2, 7] | growth inhibition [2, 8] | growth inhibition ([2]; at 50.0 µM) | growth inhibition [3, 7] | growth inhibition [3, 8] | growth inhibition ([3]; at 50.0 µM) | growth inhibition [4, 7] | growth inhibition [4, 8] | growth inhibition ([4]; at 50.0 µM) | growth inhibition [5, 7] | growth inhibition [5, 8] | growth inhibition ([5]; at 50.0 µM) | growth inhibition [6, 7] | growth inhibition [6, 8] | growth inhibition ([6]; at 50.0 µM)
CCCn1c(=O)c2ccccc2[n+]2c(-c3ccc([N+](=O)[O-])cc3)csc12 | 5% | 91% (active) | 93% (active) | 1% | 92% (active) | 91.8% (active) | -7% | 77% (active) | 67.1% | -17% | 97% (active) | 93.5% (active) | 11% | 85% (active) | 92.2% (active) |  |  | 
Cc1cc(I)ccc1NC(=S)Nc1ccccc1F | -3% | 62% | 90.7% (active) | -4% | 79% (active) | 90.5% (active) | -19% | 45% | 70% (active) | 5% | 86% (active) | 95.1% (active) | -4% | 68% | 90.7% (active) | -3% | 41% | 86.5% (active)
Nc1nnc(-c2cc(=O)c3cc(Cl)ccc3o2)s1 | -1% | 13% | 60% | -1% | 8% | 20.4% | -2% | 11% | 10.7% | 3% | 11% | 22.4% | -1% | 10% | 10.4% | -2% | 6% | 20.1%
Cc1ccc(S(=O)(=O)OC(COC(=O)c2ccc([N+](=O)[O-])cc2)C2OC(C)(C)OC2C(SCc2ccccc2)SCc2ccccc2)cc1 (centres undefined) | 4% | 10% | 96.8% (active) | 5% | 1% | 86.5% (active) | 2% | 8% | 39.2% | 17% | 23% | 89% (active) | 6% | -2% | 93.7% (active) | -1% | 5% | 95.5% (active)
O=C(N/C(=C\c1nc2ccccc2s1)c1ccccc1O)c1ccccc1 | -10% | 68% | 29.8% | 7% | 30% | 12.3% | 2% | 41% | 17.2% |  |  |  | 19% | 37% | 32% | -16% | 31% | 38.5%
